Sampled rows, rich in hits. Any-hit rate of the full collection: about 3.8%.
KCNH2 3.1 inh: qHTS for Inhibitors of KCHN2 3.1: Mutant qHTS | Potassium voltage-gated channel subfamily H member 2, brain isoform KCNH2 3.1 (human) | U2OS KCNH2 3.1, thallium flux FluxOr; stronger effect = lower value | AID 720553, 2013 | hit rate 0.95% among 340,000 | activity change, % (tested at about 1.8 µM);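 active = maximum activity change below -70%; inconclusive = maximum activity change from -70% to -50%; inactive = maximum activity change above -50%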;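 also: thallium influx rate constant from kinetic fluorescence after stimulation buffer; % is scaled to controls: 0 for no effect and ±100 for the full control effect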
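Virally transduced U2OS (3.1 isoform, 4 h infection in dark at RT) → overnight 37 C → FluxOr + Red40 in HBSS/HEPES, 45 min → stimulation buffer, 2 min kinetic read → rate constant vs DMSO controls.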
KCNH2 WT inh: qHTS for Inhibitors of KCHN2 3.1: Wildtype qHTS. activity change, % at 1.84 µM. AID 720551, 2013. U2OS, BacMam KCNH2, thallium flux FluxOr; stronger effect = lower value. hit rate 0.37% among 340,000. Voltage-gated inwardly rectifying potassium channel KCNH2 (Homo sapiens), Q12809;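 active = maximum activity change below -70%; inconclusive = maximum activity change between -70% and -50%; inactive = maximum activity change above -50%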; also: % is scaled to controls: 0 for no effect and ±100 for the full control effect
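U2OS cells were transduced with wild-type KCNH2 virus (2.03 x 10^8 / mL) for 4 h at room temperature, then cultured overnight at 37 C. Thallium flux was read with FluxOr dye. Rate constants were normalized to DMSO controls.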
CBFb-RUNX1 inh: qHTS Assay for Compounds Blocking the Interaction Between CBF-beta and RUNX1 for the Treatment of Acute Myeloid Leukemia; Runt-related transcription factor 1 (Homo sapiens) + Core-binding factor subunit beta …; AID 1477, 2009; 230,000 tested, under 10 active; AlphaScreen CBFb-His/RUNX1-biotin binding, biochemical; Potency, µM (series often up to 59.8 µM), without a hit: top-dose activity, negative = inhibition, most hits filed as inhibitors; also: % of control where 0% means no effect
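Interaction loss through any mechanism counts as activity. Pre-formed complex of His-CBF-beta and biotin-RUNX1 (30 nM apiece) is incubated with compound 15 min, then with 50 ng nickel and 50 ng streptavidin beads for 90 min before AlphaScreen detection.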
MBNL1-CUG inh: qHTS Assay for Inhibitors of MBNL1-poly(CUG) RNA binding; TR-FRET MBNL1-His/biotin-(CUG)12 binding, 665/545 ratio; hit rate 0.036% among 280,000; Muscleblind-like protein 1 (Homo sapiens), Q9NR56; Potency, µM (series often up to 57.5 µM), for the others: at the highest dose activity change, negative = inhibition, usual class: inhibitors; active = well fitted inhibition curve with a large enough effect in the signal ratio, with a control signal flat, not every such curve was filed as active; inconclusive = small, poorly fitted or top-dose-only effect, or effect the other way, or a change in a side signal; inactive = no such curve, though single readings can be large or run the other way; the % refers to the signal ratio; also: potency is read from the fitted curve at half-maximal effect; % is scaled to controls: 0 for no effect and ±100 for the full control effect
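Compound titration spanned 92 nM–58 uM against the MBNL1-His/biotin-(CUG)12 complex. After 60 min at room temperature with 5 nM streptavidin-XL665 and 0.055 ng/ul terbium anti-His, ratiometric 665/545 nm emission (Ex 340 nm) normalized to controls.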
PLK1 PBD inh: qHTS for Inhibitors of PLK1-PDB (polo-like kinase 1 - polo-box domain): Primary Screen | Serine/threonine-protein kinase PLK1 (Homo sapiens), P53350 | Plk1 PBD binding of FITC phosphopeptide, fluorescence polarization | Potency, µM, for inactives: max response, negative = inhibition, actives largely listed as inhibitors | hit rate 2.8% among 360,000; also: potency is read from the fitted curve at half-maximal effect; series mostly up to about 57 µM; % is scaled to controls: 0 for no effect and ±100 for the full control effect; nearly all actives have a fitted effect of over 65% in size
VDR inh: Inhibitors of the vitamin D receptor (VDR): qHTS; AID 504847, 2011; Vitamin D3 receptor (Homo sapiens), P11473; VDR-SRC2-3 peptide fluorescence polarization, 2 h; Potency, µM, for inactives: max response, negative = inhibition, most hits filed as inhibitors; hit rate 0.93% among 400,000; also: potency is read from the fitted curve at half-maximal effect; % is scaled to controls: 0 for no effect and ±100 for the full control effect
Target sequence (P11473 whole entry, looked up): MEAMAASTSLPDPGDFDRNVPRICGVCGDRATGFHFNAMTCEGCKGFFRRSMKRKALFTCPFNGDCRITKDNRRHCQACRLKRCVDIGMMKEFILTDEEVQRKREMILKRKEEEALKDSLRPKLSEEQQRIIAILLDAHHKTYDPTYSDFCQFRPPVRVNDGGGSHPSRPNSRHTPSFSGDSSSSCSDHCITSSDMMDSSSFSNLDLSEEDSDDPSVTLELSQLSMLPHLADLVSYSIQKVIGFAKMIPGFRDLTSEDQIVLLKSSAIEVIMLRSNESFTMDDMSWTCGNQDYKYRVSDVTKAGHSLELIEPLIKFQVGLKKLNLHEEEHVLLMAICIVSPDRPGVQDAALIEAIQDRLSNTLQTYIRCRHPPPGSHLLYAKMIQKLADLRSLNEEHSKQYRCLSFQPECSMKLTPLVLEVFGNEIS
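Signal is fluorescence polarization, reporting how far test compounds block the interaction of VDR with the SRC2-3 coregulator peptide after a 2 h room-temperature incubation.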
* = called active by the depositor; ? = inconclusive; / = no result shown. Unless noted, calls follow the shape of the dose curve; as a rule, active = well fitted curve in the direction sought with a large enough effect; inconclusive = small, poorly fitted or top-dose-only effect, or another doubt; inactive = no such curve, though single readings can be large; an effect the other way counts as inactive or inconclusive.

SMILES	KCNH2 3.1 inh	KCNH2 WT inh	CBFb-RUNX1 inh	MBNL1-CUG inh	PLK1 PBD inh	VDR inh
COc1ccc(NC(=O)CN(C)S(=O)(=O)c2ccc(C)cc2)c([N+](=O)[O-])c1	-2.0	-121.7*	1.5%	2.5%	4.2%	-15.9%
CCOC(=O)c1c(C)c(-c2ccccc2)n(CC(=O)NC(CC)Cc2ccccc2)c1C (centres undefined)	/	/	/	/	/	-17.4%
FC(F)(F)c1cccc(NC(=S)NC2CCCC2)c1	-106.5*	-0.6	0.4%	/	-4.4%	-3.4%
Cc1ccc(CCNC(=O)c2cn(C)c3ccc(S(=O)(=O)N(C)C4CCCCC4)cc3c2=O)cc1	/	/	/	/	/	-3.9%
CCc1ccc(C(=O)c2cn(Cc3ccc(F)cc3)c3cc(OC)c(OC)cc3c2=O)cc1	/	/	/	/	/	-6.4%
O=C(CSc1nc2c([nH]c3ccccc32)c(=O)n1-c1ccc(Cl)cc1)N1CCOCC1	/	/	/	/	/	4.5%
CN(C(=S)NC(=O)C1(C)CC1(Cl)Cl)c1ccccc1 (centres undefined)	0.4	-4.5	0.9%	-9.1%	-1.7%	1.2%
Cc1ccc2c(=O)cc(C(=O)N(Cc3ccc(N(C)C)cc3)C3CCS(=O)(=O)C3)oc2c1 (centres undefined)	/	/	/	/	/	11.0%
CO/N=C\C(=N\Nc1ccc(OC)cc1)C(=O)c1ccccc1	-7.1	-10.6	-22.8%	7.0%	4.5%	10.0%
COc1ccc(C(C[N+](=O)[O-])C2(c3ccc(OC)c(OC)c3)C(=O)c3ccccc3C2=O)cc1 (centres undefined)	-33.8	-22.6	-12.1%	/	-10.0%	31.6µM*
Cc1ccc(NC2=CC(=O)C(=O)c3ccccc32)cc1	-1.1	11.0	3.7%	?	-8.7%	-14.5%
Cc1nc(-c2nc(-c3c(C(=O)NNC(=O)Nc4ccccc4)noc3C)cs2)cs1	-93.8*	-77.3*	-1.2%	/	-0.9%	6.3%
CCOC(=O)CCc1c(C)nc(SCCN2CCCC2)c(C#N)c1C	7.4	28.3	1.7%	-2.3%	-25.6%	3.1%
CN(Cc1ccccc1O)CC1CCCN(CCc2ccc(Cl)cc2)C1 (centres undefined)	-85.8*	0.7	/	0.0%	-7.8%	-8.4%
CCOC(=O)CNC(=O)c1cc(-c2ccccn2)nc2c(C)c(Cl)ccc12	-167.7*	-0.5	0.1%	9.9%	-7.2%	-10.0%
Brc1ccc2c(c1)OCCOCCOc1cc(Br)ccc1OCCOCCOCCO2	-95.7*	-87.7*	12.1%	-12.5%	0.0%	-18.9%
O=S(=O)(c1ccc(Cl)cc1)N1CCN(c2nc(-c3ccccc3)nc3ccccc23)CC1	/	/	/	/	/	-13.6%
CSc1ncc2c(n1)-c1ccccc1N(Cc1ccccc1)S2(=O)=O	/	/	/	/	/	-7.2%
c1ccc(CNc2ccnc(-c3ccoc3)n2)cc1	/	/	/	/	/	79.4µM*
Cc1cccc(NC(=O)c2ccco2)c1C	12.4	4.5	/	-3.3%	-0.4%	-11.5%
CCOC(=O)CSC1=C(C#N)C(c2ccccc2F)C(C(C)=O)=C(C)N1 (centres undefined)	17.7	-2.6	5.3%	8.9%	-27.2%	-6.1%
NC(=O)c1ccccc1NC(=S)NC(=O)CCc1ccccc1	-24.2	-2.9	0.0%	-1.3%	15µM*	?
CCCSCCCNC(=O)c1ccc(Cn2c(=O)c3cccn3c3cccnc32)cc1	/	/	/	/	/	7.1%
Cn1ccnc1C(O)c1ccccc1 (centres undefined)	9.0	1.5	-8.2%	8.1%	-10.0%	-21.9%
CCN1C(=O)N/C(=C/c2ccc(C)o2)C1=O	-11.2	22.3	-14.4%	16.1%	-0.5%	89.1µM*
Cc1ccc(CN2CCCN(CC(=O)Nc3ccc(C)cc3C)S2(=O)=O)cc1	/	/	/	/	/	19.5%

Bioassay records deposited in PubChem BioAssay by National Center for Advancing Translational Sciences (NCATS).
